Results: ChEMBL document CHEMBL4513216, “Probing the Open Global Health Chemical Diversity Library for Multistage-Active Starting Points for Next-Generation Antimalarials” (ACS Infect Dis, 2020)
In all, about 69,000 compounds went through this assay and about 8,600 (12%) showed an effect of 50% or more. The list comes from a sample in which strong results are over-represented; it also holds similar structures and randomly drawn compounds.

These compounds were tested on Plasmodium berghei (assay: Screen against P. berghei liver stage (PbLuc), transformed with Luciferase, at 10uM). Settings: tested at 10 uM.
Format: functional, HepG2

Compound	INHIBITION [%]
Cc1c(C(=O)N2CCOCC2)n(C)c2ccc(Cl)cc12	-1.3
CCn1cc(CNC2CCN(c3cccc(C)c3C)CC2)cn1	-12.1
Cc1cc(CNC2(c3ccccc3F)CC2)no1	-4.73
O=C(CCc1cncc(F)c1)NS(=O)(=O)c1ccc(F)cc1F	30.3
CCc1nc(C2CCCN2C(=O)c2cnc3n[nH]c(C)c3c2)no1 (centres undefined)	27
CN(C)C(=O)N1CC2(CCN(CC3CC3)CC2)c2cc(F)ccc21	-13.4
CNC(=O)NC(=O)CCN1CCN(c2ccc(C(=O)OC)cc2)CC1C (centres undefined)	23.7
Cc1cc(Cc2ccc(S(=O)(=O)N3CCSCC3)cc2)c(=O)[nH]n1	13.2
CCN(CC)C1COc2c(cc(Br)c(C)c2C)C1=O (centres undefined)	47.1
COCC(=O)N1CCCn2c(CN3CCCCC3)nnc2C1	20.1
Cc1nc(C2CCCN(C(=O)C3=NN(C(C)C)C(=O)CC3)C2)no1 (centres undefined)	58.3
CN1CCC(CN2CCC3(CCCN(Cc4ccoc4)C3)C2=O)CC1 (centres undefined)	1.34
CCS(=O)(=O)N1CCN(C(C)c2ncc(-c3ccccc3)o2)CC1 (centres undefined)	12.9
Cc1nccn1CC1CCCN(Cc2ccc(-c3cccnc3)cc2)C1 (centres undefined)	66.7
Cc1cnn(C2CN(Cc3ccc4c(c3)OCCO4)C2)c1	57.5
CN1CCC(N[C@@H]2CO[C@H](CNC(=O)Nc3ccccc3)[C@H]2O)CC1	60.1
CCc1nnc(CN(C)Cc2cccc(C(=O)Nc3nccs3)c2)o1	70.9
CCC(C)(COc1ncccc1Cl)NCC(=O)NCC(C)C (centres undefined)	57.4
Cc1nc(C(=O)N[C@H]2COC[C@@H]2N2CCCCC2)cs1	11.3
CNC(=O)c1ccc(C2CN(c3cc(C)nc(N)n3)CCO2)nc1 (centres undefined)	25.855
COc1cc2c(cc1C(=O)N1CCCCC1c1ccccn1)CCC2 (centres undefined)	11.6
Cc1nc2ccccc2c(=O)n1CCC(=O)N1CCCC1	17.36

Compound	INHIBITION [%]
O=S(=O)(c1cn[nH]c1)N1C[C@@H](O)[C@H](N2CCc3ccccc3C2)C1	-51.3
CCc1noc(CNc2ccc(F)cc2OCC2CC2)n1	-29.9
O=C(c1cccnc1)N1CCC2(CNS(=O)(=O)c3cnccc3O2)C1 (centres undefined)	37.5
Cn1nc(C2CCCN(Cc3cc(F)ccc3F)C2)c2nccnc21 (centres undefined)	40
O=C1C[C@H]2[C@@H](CCN2C(=O)c2ccc[nH]2)N1CCN1CCCC1	47.9
Cc1ccc(N2C[C@@H](CN3CCOCC3)[C@@H](CO)C2)nn1	20.4
CCCSc1nn(CCCN(C)C)c2nc3sc(C)c(CC)c3c(=O)n12	11.6
COc1cc(C(=O)N2CCCC(n3cncn3)C2)ccc1C (centres undefined)	-16
COc1ccccc1CN1C[C@@H](F)[C@@H](OCc2nc3ncccc3[nH]2)C1	50.7
c1cnc(N2CCO[C@H]3[C@H](OCC4CC4)CC[C@@H]32)nc1	21.6
N#Cc1ccccc1C(=O)Nc1cccc(CN2CCC(CO)CC2)c1	-43.1
Cn1cc([C@@H]2CN(S(C)(=O)=O)C[C@H]2N)c2ccncc21	-10.795
CC(=O)c1c(C)nn(S(=O)(=O)c2ccc(Cl)cc2)c1C	-16.6
COc1ccc(C)c(NC(=O)NCc2ncnn2C)c1	51.1
Cc1cc(-c2n[nH]c3c2CN(S(=O)(=O)c2ccsc2)CC3)c(C)o1	54.4
CN(C)C(=O)CNS(=O)(=O)c1cc(Br)ccc1F	42.4
COCC(O)CN1CCC(NC(=O)c2ccccc2Cl)CC1 (centres undefined)	19.6
Cc1ccccc1C(=O)N1CCC2(CCCN2CCN(C)C)CC1	-35.6
COCCCc1nc(-c2ccc(S(=O)(=O)N3CCCC3)cc2)cs1	61
CC(C)N(C)C(=O)COc1ccc(-c2noc(C3CCCO3)n2)cc1 (centres undefined)	-59.4
Cc1ccc(-c2cc(C3=NC(=CN4CCN(C)CC4)NO3)[nH]n2)s1	39.6
COC(=O)CNC(=O)c1cn(-c2ccccn2)c(=O)c2ccccc12	-21.4

Compound	INHIBITION [%]
COc1ccc(CNc2c(C)nn(C(C)C)c2C)cc1	69.3
Cc1ccc(CNc2cc(N3CCCC3CO)ncn2)s1 (centres undefined)	-23.9
CSc1nccc(N2CCC(NCc3ccc4nsnc4c3)CC2)n1	76.9
Cc1nc(CN2CCC3(CC2)NC(=O)CC3c2ccncc2)cs1 (centres undefined)	45.7
CC(C)(C)NC(=O)[C@@H]1CNC[C@]12Cc1ccccc1C(=O)N2	24.2
CC(C)c1noc(CCCC(=O)NC(C)c2nnc3n2CCC3)n1 (centres undefined)	50.2
CC(CN1CCOCC1)NC(=O)NCc1ccc(Cl)s1 (centres undefined)	-34.7
NC(=O)CN1CCOCC(Cc2ccccc2Cl)C1 (centres undefined)	11.1
Cn1nnc(NCc2ccc(OCc3ccc(Cl)cc3)cc2)n1	-47.4
c1ccc(-c2nc3c(c(NCCn4cccc4)n2)CCNCC3)nc1	66.5
CC(NCc1c(C(C)C)nn(C)c1N1CCOCC1)C(=O)N(C)C (centres undefined)	19.45
CN1CCO[C@@H]2CN(C(=O)COc3cccc(Cl)c3)C[C@@H]2C1	34.9
CCC(C(=O)NCCc1nc(C)cc(C(F)(F)F)n1)n1cccn1 (centres undefined)	57
CCN(CCn1cccn1)C(=O)CN1C(=O)OC[C@@H]1c1ccccc1	9.63
O=C(NC[C@H]1OC[C@@H](NC2COC2)[C@@H]1O)Nc1ccccc1	12.4
Cc1ccoc1C(=O)N1CCCC(c2cc(C(F)(F)F)[nH]n2)C1 (centres undefined)	62.6
CCn1c(C2CCN(C(=O)c3cc(CC(C)C)on3)CC2)nn(C)c1=O	21.8
CC(O)CN1CCN(Cc2csc(-c3ncccn3)n2)CC1 (centres undefined)	60.8
Cc1csc(Nc2cc(C3CCCCN3C)nc(C)n2)n1 (centres undefined)	16.5
CN(Cc1ccncc1)C(=O)NC1CCS(=O)(=O)C1 (centres undefined)	-4.12
CCCC(C)C(=O)NCc1cn2cc(Br)ccc2n1 (centres undefined)	-19
Cc1ccc(CN2CCC3(CCCC(=O)N3)CC2)s1	-24.5

Compound	INHIBITION [%]
CC1=C(C(=O)N2CCCC(Cn3cc(CO)nn3)C2)OCCO1 (centres undefined)	13
Cn1cnc2c1C(COCC1CCOCC1)CN(C(=O)C1CC=CC1)C2 (centres undefined)	45.1
CC1CN(C)CCN1C(=O)c1cnn(-c2cccc(Cl)c2)c1 (centres undefined)	74.4
CC(=O)NCCNC(=O)c1sc(-c2ccc(Cl)cc2)nc1C	-14.75
CCCc1nnsc1C(=O)NCC(O)c1cccs1 (centres undefined)	19.9
CS(=O)(=O)c1cc(C(=O)NS(=O)(=O)Cc2ccc(F)cc2)ccc1Cl	37.7
CN(C)C(=O)[C@@H]1CCO[C@@H]2CCN(Cc3ccccc3)C[C@@H]21	-11.5
Cc1ccc(NC(=O)CNc2ccccc2C(N)=O)c(C)c1	39.1
CCOCCNS(=O)(=O)c1cc(C)c2nc(O)cc(C)c2c1	16.3
CCN1CC2(CCC1=O)CCN(C(=O)c1cn3cccnc3n1)CC2	-13.6
CCc1ncc(C(=O)N(CCOC)Cc2nccs2)cn1	50.5
Cc1ccc(N2CCN(c3ccccc3C)CC2C)nn1 (centres undefined)	59.9
COc1ccc(OC)c(CNCc2c(C(C)C)nn(C)c2N(C)C)c1	30.08
Cc1cnn(CCNCC(=O)NCC2(c3ccccc3)CC2)c1	17.5
COc1ccc(OC2CCN(C(=O)CCc3nc(Cl)n[nH]3)CC2)cc1	28.4
CC(=O)NC(C)c1ccc(OCC2CC2)c(F)c1 (centres undefined)	26.8
Cc1cc(NC(=O)CN2CCc3c(nc(C(C)C)n3C)C2)on1	-21.2
CCCOC(=O)N1CCc2cccc(S(=O)(=O)N3CCOCC3)c2C1	20.3
CC(C)c1nc(CN2CCC(CO)CC2)cs1	23.4
CC(C)CN1CCN(C)C2(CCN(c3nccs3)CC2)C1=O	45.2
Cc1nc(C)c(C(=O)N2CCCC2c2nc(O)cc(C(C)C)n2)s1 (centres undefined)	13.5
NCCc1cccc(CN2CCN(c3ccccc3)C(=O)C2)c1	26.8

Compound	INHIBITION [%]
O=S(=O)(CCC1CCCO1)NCc1ncc(-c2ccccc2)o1 (centres undefined)	20
Cc1nc(-c2ccccc2C(=O)O)cc(C2CCN(C(C)C)C2)n1 (centres undefined)	24.8
CC1CN(C)CCN1CC(=O)NCCOc1ccc2c(c1)OCO2 (centres undefined)	18.7
CCN(CC)c1ccc(C(=O)N2CCC(c3nc(C)no3)CC2)cn1	30.25
O=C(NCC1CCS(=O)(=O)C1)N(Cc1ccncc1)C1CC1 (centres undefined)	-1.15
CC(=O)N1CCC(Cc2cnc(-c3c(C)nn(C)c3C)cn2)C1 (centres undefined)	33.5
COCC(=O)NCCSCCOc1cccc(Br)c1	18
Cn1ccc(CN2CCC(CN3CCOCC3)CC2)cc1=O	31.3
CN1CCN(C)C2(CCN(C(=O)CC(F)(F)F)CC2)C1=O	27.5
c1ccc(-c2nc(CNC3CCCN(c4cccnn4)C3)no2)cc1 (centres undefined)	48.4
c1ccc(-c2nnc(CN3CCCC(Cn4cncn4)C3)o2)cc1 (centres undefined)	9.31
O=C(Nc1ccc(CCN2CCC(O)CC2)cc1)C1CCCCC1	29.2
CC(NC(=O)CSCC#N)c1ccc(Cl)cc1 (centres undefined)	34.7
CC(=O)N1CCC(c2nn(C)c(=O)n2-c2ccccc2)CC1	35.2
Cc1noc([C@H]2C[C@H]3OCC[C@H]3N(S(C)(=O)=O)C2)n1	-31.3
COCCNc1nnc(S(=O)(=O)CCC(C)(C)C#N)s1	52.1
O=S(=O)(Cc1ccc(F)c(Cl)c1)NCCOc1cccnc1	-11.4
CN(CCC(=O)N1CCc2sccc2C1)Cc1cc(Br)cs1	19.2
CC(NC(=O)N1CCNC(=O)CC1)c1ccc(OC(F)F)cc1 (centres undefined)	-18.3
CC(C(=O)N1CCCCCC1)N1CCN(Cc2nccn2C)CC1 (centres undefined)	37.4
CCc1cc(N(C)Cc2nonc2C)nc(N2CCOCC2)n1	27.7
